About 1,000 (0.29%) of roughly 340,000 compounds were called active. Rule as the data show it: inconclusive = inhibition above about 29% without an active follow-up result; inactive = below that. Not all results are given here. Potency and affinity values are given separately.
Biological target: Genome polyprotein (Dengue virus type 2 (strain 16681-PDK53)) (UniProt P29991)
Assay: flavivirus cap methylation enzyme inhibition – biochemical, confirmation dose response, primary screen (AID 588689)
Conditions: Dengue-2 NS5 methyltransferase capping enzyme assay, at 25 µM, stronger effect = higher value
[1] = measured here: pilot screen replicate inhibition

SMILES | inhibition | inhibition [1]
COc1ccc(Nc2ccc(Cl)cc2)c(C(=O)O)c1 | 9.44% (inactive) | –
CCCCC(=O)Nc1cc(Cl)ccc1C(=O)O | 1.56% (inactive) | –
CCC(=O)Nc1cc(Cl)ccc1C(=O)O | -5.46% (inactive) | –
COc1ccc(NC(=O)Cc2ccc(Cl)cc2Cl)cn1 | -4.71% (inactive) | –
CC(C)(C)c1ccc(S(=O)(=O)N2CCN(c3ncccn3)CC2)cc1 | -5.15% (inactive) | –
O=C(OCCCOC(=O)c1cc[n+]([O-])cc1)c1cc[n+]([O-])cc1 | -7.73% (inactive) | –
CN(C)/C=C1\C(=O)N(c2ccc(Oc3ccccc3)cc2)CS1=O (stereo unspecified) | -8.86% (inactive) | 4.42%
C=CCN1C(=O)C(Cc2ccc(F)cc2)S/C1=N/N=C/c1cccs1 (stereo unspecified) | -3.47% (inactive) | –
O=C(Nc1sc2c(c1C(=O)O)CCC2)c1cccc(Cl)c1 | 15.2% (inactive) | –
Cc1cccc(C(=O)Nc2sc3c(c2C(=O)O)CCCC3)c1 | 2.61% (inactive) | –
CC(=O)c1cccc(NC(=O)C23CC4CC(C2)CC(n2cncn2)(C4)C3)c1 | -0.64% (inactive) | –
NCCCC[C@@H](C(=O)NCCCCCCCCCCC(=O)N1CCNCC1)n1cc(CCCC(=O)O)nn1 | -0.8% (inactive) | –
Cc1cc2ccccc2n2c(SCC(=O)N3CCOCC3)nnc12 | -8.09% (inactive) | –
COc1ccc(CNC(=O)C(C)OC(=O)CCN2C(=O)C3CC=CCC3C2=O)cc1 (stereo unspecified) | 2.89% (inactive) | –
CC1Cc2ccccc2N1C(=O)CSc1ncccn1 (stereo unspecified) | -4.43% (inactive) | –
C=CCOc1ccc(/C=C\c2nc(O)c([N+](=O)[O-])c(=O)[nH]2)cc1OC | 0.57% (inactive) | –
COc1cc(Br)cc(/C=C/c2ccc3cccc(O)c3n2)c1OC | 13.2% (inactive) | –
COc1ccc2cc(/C=N/NC(=O)CSCc3ccc([N+](=O)[O-])cc3)c(Cl)nc2c1 | 4.46% (inactive) | –
c1ccc(CSc2nnc3c(n2)OC(c2ccco2)Nc2ccccc2-3)cc1 (stereo unspecified) | -0.8% (inactive) | –
CSc1nnc2c(n1)OC1(Nc3ccccc3-2)C(=O)Nc2ccccc21 (stereo unspecified) | 3.9% (inactive) | –
Cc1ccc(SCc2[nH]nc3c2C2(C(=O)Nc4ccc(F)cc42)C(C#N)=C(N)O3)cc1 (stereo unspecified) | 2.51% (inactive) | 3.94%
CCSc1nnc2c(n1)OC(C)(C)Nc1ccccc1-2 | -5.52% (inactive) | –
O=C(CSc1nnc(Cc2ccccc2)n1-c1ccc(Cl)cc1)N1CCOCC1 | -3.47% (inactive) | –
N=C1C(c2ccccc2)=C(O)C2CCc3ccccc3N12 (stereo unspecified) | -2.07% (inactive) | –

SMILES | inhibition | inhibition [1]
CC(=O)N1CCN(c2ccc([N+](=O)[O-])cc2C#N)CC1 | -1.43% (inactive) | –
O=C1N/C(=C/c2cccn2-c2ccc(F)cc2)C(=O)N1Cc1ccccc1 | -0.68% (inactive) | –
O=C1NC(=O)N(Cc2ccccc2)C1=O | 0% (inactive) | –
O=C(CN1CCN(c2ccc(F)cc2)CC1)c1ccc2c(c1)OCO2 | -2.07% (inactive) | –
CC(=O)OC1C([N+]2(C)CCCCC2)C[C@H]2C3CC[C@H]4C[C@H](OC(C)=O)C([N+]5(C)CCCCC5)CC4(C)[C@H]3CCC12C (stereo partly specified) | -1.47% (inactive) | –
O=C1C(SCCO)=C(SCCO)C(=O)c2ccccc21 | -3.66% (inactive) | –
Cn1c(SCc2ccccc2)nccc1=O | 1.94% (inactive) | –
COc1ccc(Nc2ncnc3sc(-c4ccccc4)cc23)cc1 | -5.46% (inactive) | –
O=C(NN1C(=O)/C(=C/c2cccs2)SC1=S)c1ccncc1 | -4.6% (inactive) | –
O=C(NN1C(=O)/C(=C/c2cccs2)SC1=S)c1ccccc1 | -1.93% (inactive) | –
Cc1ccc(S(=O)(=O)NN2C(=O)/C(=C/c3ccccn3)SC2=S)cc1 | 14% (inactive) | –
CCN1C(=O)/C(=C/c2cccs2)S/C1=N\S(=O)(=O)c1ccc(C)cc1 | -2.56% (inactive) | –
Cc1cc(C)cc(OCC(=O)N/N=C/c2ccccn2)c1 | 6.27% (inactive) | –
COc1cc2c(cc1OC)C(c1cccs1)N(C(=S)NC(C)C)CC2 (stereo unspecified) | -5.35% (inactive) | –
Cc1ccc(-c2nnn(CC(=O)N(Cc3ccccc3)C(C(=O)NC(C)(C)C)c3ccncc3)n2)o1 (stereo unspecified) | -0.68% (inactive) | –
Cc1cccc(C)c1OCC(O)Cn1c2ccccc2c2ccccc21 (stereo unspecified) | -10.5% (inactive) | –
CCCc1c(C)c2ccccc2[nH]c1=O | -1.65% (inactive) | –
Cc1ccc(C(=O)O)cc1NS(=O)(=O)c1ccc2c(c1)oc(=O)n2C | -6.53% (inactive) | –
O=C(O)c1cccc(N2C(=O)C3CC=CCC3C2=O)c1 (stereo unspecified) | -1.37% (inactive) | –
O=C(O)c1cccc(N2C(=O)c3ccc4c5c(ccc(c35)C2=O)C(=O)N(c2cccc(C(=O)O)c2)C4=O)c1 | 16.5% (inactive) | –
O=C(O)c1cc(C(=O)O)cc(N2C(=O)CSC2=S)c1 | -4.42% (inactive) | –
Cc1cc(C)cc(N2C(=O)C=CC2=O)c1 | -24.7% (inactive) | –
N/C(=N\OC(=O)Oc1ccccc1)c1ccc(Cl)cc1 | 2.93% (inactive) | –
COc1ccc(CNC(=O)c2cc(=O)c3cc(C)cc(C)c3o2)cc1 | -5.29% (inactive) | –

SMILES | inhibition | inhibition [1]
O=[N+]([O-])c1ccc(SCc2c(F)cccc2Cl)nc1 | -6.18% (inactive) | –
O=C(O)/C=C/C(=O)Nc1ccc(C(=O)c2ccccc2)cc1 | -4.59% (inactive) | –
O=C(O)/C=C/C(=O)Nc1ccc(-c2ccccc2)cc1 | -12.6% (inactive) | –
CC(C)CN(C(=O)CCCSc1nc2ccccc2[nH]1)c1c(N)n(Cc2ccccc2)c(=O)[nH]c1=O | 2.91% (inactive) | –
CCC1(C)Cc2c(sc3[nH]c(=S)[nH]c(=S)c23)CO1 (stereo unspecified) | -4.57% (inactive) | –
CC1(C)Cc2c(sc3[nH]c(=S)[nH]c(=O)c23)CO1 | -1.64% (inactive) | –
O=S(=O)(/N=C(\Nc1ccc(F)cc1)C(F)(F)F)c1ccccc1 | 3.78% (inactive) | –
COc1ccc(C(=O)C(C)Oc2cccc(NC(=O)c3cccc([N+](=O)[O-])c3)c2)cc1 (stereo unspecified) | 3.25% (inactive) | –
NS(=O)(=O)c1ccc(N=Nc2ccc(O)c3ncccc23)cc1 | 13.7% (inactive) | –
Cc1ccccc1N=Nc1ccc(O)c2ncccc12 | -2.17% (inactive) | –
CCN(CC)c1nc2ccccc2n(Cc2cccc(OC)c2)c1=O | -2.37% (inactive) | –
Cc1ccc(S(=O)(=O)N2CCC[C@H]2C(=O)OCC(=O)c2ccc3c(c2)NC(=O)CO3)cc1 | -4.71% (inactive) | –
O=C(COc1ccccc1[N+](=O)[O-])Nc1cc(Cl)ccc1C(=O)O | 0% (inactive) | –
CC(=O)Nc1ccccc1NC(=O)COc1cccc2ccccc12 | -2.63% (inactive) | –
O=C(Cc1cccc2ccccc12)Nc1cc(Cl)ccc1C(=O)O | -1.36% (inactive) | –
O=C(COc1ccccc1C(=O)O)Nc1cccc2ccccc12 | 1.47% (inactive) | –
COc1cc(C(C(=O)NC2CCCC2)N(CCO)C(=O)Cn2nnc(-c3ccc(C)o3)n2)ccc1O (stereo unspecified) | 0.83% (inactive) | –
COc1ccc(CCNC(=O)CN(c2cc(OC)ccc2OC)S(=O)(=O)c2ccccc2)cc1 | -15.3% (inactive) | –
N#CC1(c2ccccc2)CCC(=NNS(=O)(=O)c2ccccc2)CC1 (stereo unspecified) | -6.67% (inactive) | –
CCn1c(SCC(=O)NC2CCCCC2)nnc1-c1cccs1 | -2.08% (inactive) | –
CCCc1[nH][nH]c(=O)c1C(c1ccc(Cl)cc1)C(C#N)C#N (stereo unspecified) | -8.33% (inactive) | –
Cc1[nH]n(-c2ccccc2)c(=O)c1C(C[N+](=O)[O-])c1ccc(Cl)cc1 (stereo unspecified) | 4.51% (inactive) | –
CCCc1[nH][nH]c(=O)c1C(c1ccc(Br)cc1)C(C#N)C#N (stereo unspecified) | -1.4% (inactive) | –
Cc1[nH]n(-c2ccccc2)c(=O)c1-c1ccc(Cl)cc1 | -1.62% (inactive) | –

SMILES | inhibition | inhibition [1]
COc1ccc(C(c2c(C)[nH]n(C(N)=S)c2=O)C(C#N)C#N)cc1 (stereo unspecified) | 28% (inactive) | –
Cc1[nH]n(-c2ccccc2)c(=O)c1C(C[N+](=O)[O-])c1ccc(Br)cc1 (stereo unspecified) | 12.4% (inactive) | –
Cc1[nH]oc(=O)c1N=Nc1ccc2[nH]c(=O)[nH]c2c1 | -0.78% (inactive) | –
Cc1c(NC(=O)Nc2cccc(Cl)c2Cl)c(=O)n(-c2ccccc2)n1C | 3.9% (inactive) | –
C/C(N)=C(/C#N)C(=O)COC(=O)[C@@H](NC(=O)c1ccccc1Cl)C(C)C | -7.12% (inactive) | –
CCCCc1nnc(SCC(=O)Nc2nccs2)n1CC | -0.32% (inactive) | –
CC1CCCN(S(=O)(=O)c2ccc3[nH]c(=O)cc(C(=O)NCCCN4CCCCCC4)c3c2)C1 (stereo unspecified) | -5.49% (inactive) | –
NC1=C(Br)C(=O)c2ncccc2C1=O | 20.2% (inactive) | –
O=C1c2cccnc2-c2ncccc21 | 5.95% (inactive) | –
Cc1cccc(N2C(=O)c3ccc(Br)cc3C2=O)n1 | -2.38% (inactive) | –
COC1=C(N)C(=O)c2nc(C)ccc2C1=O | 12.3% (inactive) | –
O=C(OCC(=O)N1CCOCC1)c1ccc[nH]c1=O | -3.24% (inactive) | –
CCN(Cc1ccccc1)C(=O)CCNS(=O)(=O)c1cc(Br)cnc1N | 2.62% (inactive) | –
CC1CCN(c2nc3ccc(C(=O)N4CCN(Cc5ccc6c(c5)OCO6)CC4)cc3s2)CC1 | -4.17% (inactive) | –
COc1ccc2nc(N3CCC(C)CC3)c(C#N)cc2c1 | 14.4% (inactive) | –
COc1ccc2nc(N3CCCC3)c(C#N)cc2c1 | 12.8% (inactive) | –
CC(=O)Nc1ccc(NC(=O)C(C)OC(=O)CCC2CCCCC2)cc1 (stereo unspecified) | 0.32% (inactive) | –
CCN(C(=O)COC(=O)/C=C/c1ccc(Cl)c(Cl)c1)c1c(N)n(Cc2ccccc2)c(=O)[nH]c1=O | 2.22% (inactive) | –
COc1ccccc1OCCCCNC(C)(C)C | -1.39% (inactive) | –
O=C(Nc1ccc(S(=O)(=O)Nc2ncccn2)cc1)c1ccc(Br)o1 | -3.89% (inactive) | –
CC1(C)Cc2c(C#N)c(N)sc(=S)c2CO1 | 4.14% (inactive) | –
N#Cc1c(N)sc2c1CCCCCC2 | -3.42% (inactive) | –
